Test results: PubChem BioAssay (NCATS)
A number with no mark means an inactive call. Records with an inconclusive call do not appear. Calls of active or inactive are those of the source. The call rests on the fitted dose curve; in most records, active means well fitted curve in the direction sought with a large enough effect; inconclusive means small, poorly fitted or top-dose-only effect, or another doubt; inactive means no such curve, though single readings can be large; an effect the other way counts as inactive or inconclusive.

Assays:
[1] = Cellular Toxicity (caspase-3) SK-N-SH (AID 661)
How it was run: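 Cells were seeded and incubated 5 hr at 37 °C, dosed with compound over a concentration range for 16 hr, then given Caspase-Glo 3/7 reagent for 1 hr at room temperature before luminescence reading.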

[2] = Cellular Toxicity (caspase-3) H-4-II-E (AID 663);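 further: cells exposed to compound for 16 hr before readout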
How it was run: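 H-4-II-E rat hepatoma, 1500 cells/well, 5 hr settle at 37 °C; compound 16 hr, 37 °C, complete medium; Caspase-Glo 3/7, 20 min RT; luminescence. DMSO = 0%, 100 uM tamoxifen = 100%; Hill-equation AC50.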

[3] = Cellular Toxicity (caspase-3) Hek293 (AID 664);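 further: cells exposed to compound for 16 h at 37 °C before readout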
How it was run: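 qHTS, HEK293 (human embryonic kidney), 16 h cpd exposure in complete medium. Caspase-3/7 activation = luminescence increase; normalized to DMSO/100 uM tamoxifen; Hill-fit AC50.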

[4] = Cellular Toxicity (caspase-3) N2a (AID 665);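 further: compound exposure lasted 16 h at 37 °C before readout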
How it was run: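 Caspase-3/7 activation, measured as increased luminescence from aminoluciferin release, is quantified in mouse N2a cells exposed to compounds for 16 h. Values are normalized to DMSO and 10 uM staurosporine, with AC50 derived by Hill modelling.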

[5] = Cellular Toxicity (caspase-3) NIH 3T3 (AID 666);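 further: caspase signal read after 16 h compound exposure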
How it was run: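 Cells were plated at 1000 per well and incubated 5 hr at 37°C, then compound was added for 16 hr. Caspase-Glo 3/7 reagent followed for 20 min at room temperature before luminescence was read.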

[6] = Cell Viability - LYMP2-001 (AID 921); conditions: LYMP2-001 lymphoblastoid cell viability; further: potency means the concentration at half of the fitted maximal effect; nearly all actives have a fitted effect of over 70% in size
How it was run: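 Human lymphoblastoid cells (Coriell), 2500 per well, were preincubated 5 hr at 37 C, then exposed to compounds in complete medium for 24 hr at 37 C. Cellular ATP was read by CellTiter-Glo luminescence; AC50 from Hill fits of concentration-response data.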

[7] = MultiTox-Fluor Cytotoxicity Assay - LYMP1-001 - Dead Cells (AID 946)
How it was run: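 AC50 from Hill fit of concentration-response; data normalized to DMSO (basal) and 15 uM tetraoctylammonium bromide (100%). LYMP1-001 lymphoblastoid cells, 2500/well, 16 hr compound at 37 C; dead-cell protease fluorescence, Ex/Em 485/520.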

[8] = Cell Viability - LYMP1-002 - Assay at 16 hr (AID 948); conditions: LYMP1-002 lymphoblastoid cell viability; further: potency means the concentration at half of the fitted maximal effect
How it was run: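 Human lymphoblastoid cells (LYMP1-002), 2500/well, were preincubated 5 hr at 37 C, then exposed to compounds for 16 hr at 37 C in complete medium. Cellular ATP was read by CellTiter-Glo luminescence after 30 min at room temperature; AC50 from Hill fits.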

[9] = MultiTox-Fluor Cytotoxicity Assay - LYMP1-002 - Dead Cells (AID 960); further: nearly all actives have a fitted effect of over 60% in size
How it was run: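 Cells were plated, rested 5 hr, then treated with compound dilution series for 16 hr at 37 C. After adding substrate reagent and 60 min at room temperature, dead-cell protease fluorescence gave concentration-response curves fitted by the Hill equation.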

[10] = MultiTox-Fluor Cytotoxicity Assay - LYMP1-003 - Dead Cells (AID 961); further: nearly all actives have a fitted effect of over 70% in size
How it was run: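 Human lymphoblastoid LYMP1-003 cells (2500/well) were treated with compounds for 16 hr at 37 C in complete medium. Dead-cell protease release was read by bis-AAF-R110 fluorescence (Ex/Em 485/520). AC50 came from Hill fits, normalized to DMSO and 15 uM tetraoctylammonium bromide.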

[11] = MultiTox-Fluor Cytotoxicity Assay - LYMP1-003 - Live Cells (AID 962); conditions: LYMP1-003 lymphoblastoid cells, MultiTox-Fluor live-cell protease fluorescence; further: potency means the concentration at half of the fitted maximal effect
How it was run: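 Acute cytotoxicity is scored as a drop in live-cell protease activity in human lymphoblastoid LYMP1-003 cells after 16 hr compound exposure at 37 C. AC50 values come from Hill-equation modelling of concentration-response data.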

[12] = Cell Viability - LYMP1-003 - Assay at 24 hr (AID 963); conditions: LYMP1-003 lymphoblastoid cell viability; further: potency means the concentration at half of the fitted maximal effect
How it was run: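 Cytotoxicity is scored as a concentration-dependent fall in ATP-linked luciferase signal in human lymphoblastoid LYMP1-003 cells treated 24 hr at 37 C in complete culture medium.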

[13] = Cell Viability - LYMP1-003 - Assay at 40 hr (AID 964); conditions: LYMP1-003 lymphoblastoid viability; further: potency means the concentration at half of the fitted maximal effect; nearly all actives have a fitted effect of over 60% in size
How it was run: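 Luminescent ATP signal (CellTiter-Glo) served as the viability read-out after 40 hr compound treatment of human lymphoblastoid LYMP1-003 cells at 37 C. Decreases in ATP were fitted with the Hill equation to give AC50.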

[14] = Cell Viability - LYMP2-003 (AID 965); conditions: LYMP2-003 lymphoblastoid cell viability;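 further: potency means the concentration at half of the fitted maximal effect; cells exposed to compounds for 24 h before reading; nearly all actives have a fitted effect of over 50% in size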
How it was run: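 Human lymphoblastoid cells (2500/well) were pre-incubated 5 hr at 37 C, then exposed to compounds over a concentration range for 24 hr at 37 C. Intracellular ATP was read by CellTiter-Glo luminescence; AC50 came from Hill-equation fits.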

[15] = Cell Viability - LYMP2-004 (AID 966); conditions: LYMP2-004 lymphoblastoid cell viability, qHTS; further: potency means the concentration at half of the fitted maximal effect; nearly all actives have a fitted effect of over 65% in size
How it was run: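 qHTS cytotoxicity: human lymphoblastoid line, 24 hr compound treatment, 37 C, complete medium. Viability read as cellular ATP via luciferase luminescence; tetraoctylammonium bromide served as positive control.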

[16] = Cell Viability - LYMP2-005 (AID 967); conditions: LYMP2-005 lymphoblastoid cell viability; further: potency means the concentration at half of the fitted maximal effect
How it was run: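 CellTiter-Glo luminescence (cellular ATP) read-out; LYMP2-005 lymphoblastoid cells, 2500/well, 5 h pre-incubation, then 24 h compound exposure at 37 C in complete medium. Tetraoctylammonium bromide positive control; AC50 by standard Hill fit.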

[17] = Cell Viability - LYMP2-009 (AID 968); conditions: LYMP2-009 lymphoblastoid cell viability; further: potency means the concentration at half of the fitted maximal effect; nearly all actives have a fitted effect of over 55% in size
Description: NIH Chemical Genomics Center [NCGC]
NIH Molecular Libraries Screening Centers Network [MLSCN]
National Institutes of Environmental Health Sciences [NIEHS]
National Toxicology Program [NTP]
We have developed a 1536-well cell-based assay for quantitative high throughput screening (qHTS) against a number of cell lines to determine in vitro cytotoxicity of small molecules. This particular assay uses a human lymphoblastoid cell line (LYMP2-009) purchased from Coriell Institute for Medical Research.
NCGC Assay Protocol Summary:
The CellTiter-Glo luminescent cell viability assay (Promega) is a homogeneous method to measure the number of viable cells in culture. The end point readout of this assay is based on quantitation of intracellular ATP, an indicator of metabolic activity, using the luciferase reaction. […]
Using the CellTiter-Glo luminescent cell viability assay, the amount of cellular ATP was measured in the lymphoblastoid cell line with complete culture medium following compound treatment for 24 hours. […] Library compounds were measured for their ability to cause acute toxicity in the cell line, as reflected by a decrease in intracellular ATP levels, in a concentration-dependent manner. […] AC50 values were determined from concentration-response data modeled with the standard Hill equation. […]
8. Detection; Luminescence; Viewlux plate reader […]

[18] = Cell Viability - LYMP2-011 (AID 969); conditions: LYMP2-011 lymphoblastoid cells viability; further: potency means the concentration at half of the fitted maximal effect; nearly all actives have a fitted effect of over 60% in size
How it was run: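 In this qHTS cytotoxicity format, compounds are tested across concentrations on human lymphoblastoid cells in complete medium for 24 hours at 37 C. Viability is taken as cellular ATP measured by luciferase luminescence.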

[19] = Cell Viability - LYMP2-013 (AID 970); conditions: LYMP2-013 lymphoblastoid cells viability; further: potency means the concentration at half of the fitted maximal effect; nearly all actives have a fitted effect of over 55% in size
How it was run: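 Cytotoxicity is scored as a concentration-dependent drop in intracellular ATP in human lymphoblastoid cells after 24 hr compound exposure at 37 C. ATP is quantified by luciferase luminescence, and AC50 values come from Hill-equation modeling.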

[20] = Cell Viability - LYMP2-015 (AID 971); conditions: LYMP2-015 lymphoblastoid cell viability; further: potency means the concentration at half of the fitted maximal effect; nearly all actives have a fitted effect of over 55% in size
How it was run: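 Cells are seeded at 2500 per well and incubated 5 hr at 37 C. Compounds are added across a concentration series for 24 hr at 37 C. CellTiter-Glo is added, and luminescence is read after 30 min at room temperature.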

SMILES: O=C1c2c(O)ccc([N+](=O)[O-])c2C(=O)c2c([N+](=O)[O-])ccc(O)c21
- outcome [1]: inactive
- outcome [2]: inactive
- outcome [3]: inactive
- outcome [4]: inactive
- outcome [5]: inactive
- Potency [6]: 50.1 µM (active)
- outcome [7]: inactive
- Potency [8]: 39.8 µM (active)
- outcome [9]: inactive
- outcome [10]: inactive
- Potency [11]: 50.1 µM (active)
- Potency [12]: 39.8 µM (active)
- Potency [13]: 39.8 µM (active)
- Potency [14]: 31.6 µM (active)
- Potency [15]: 31.6 µM (active)
- Potency [16]: 39.8 µM (active)
- Potency [17]: 31.6 µM (active)
- Potency [18]: 39.8 µM (active)
- Potency [19]: 50.1 µM (active)
- Potency [20]: 31.6 µM (active)
